Laboratory results from PubChem BioAssay (NCATS).
Records with an inconclusive call do not appear. Values without a mark were called inactive. Activity calls are given as the source filed them. Calls come from the whole dose curve; as a rule, active = well fitted curve in either direction with a large enough effect (not every such curve was filed as active); inconclusive = small, poorly fitted or top-dose-only effect, or another doubt; inactive = flat fitted curve, though single readings scatter.

Assay: NFAT Signaling Pathway (AID 444);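 note: carbachol stimulus at about its EC50 of 1 µM final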
Details: Jurkat NFAT-bla M1, carbachol, beta-lactamase ratio, 5 h; at 17.2 µM (top of the series) unless noted
Outline: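 Jurkat cells carrying an NFAT-driven β-lactamase reporter and co-transfected muscarinic M1 receptor were treated with compound plus carbachol (1 uM final, an EC50 level) for 5 h at 37 °C. CCF4 loading followed for 1 h at RT; 460/530 nm ratio gave %activity.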
% is set by controls: 0 for no effect and ±100 for the full control effect.

Row | SMILES | activity change, negative = inhibition
1 | CCCOc1ccc(N2C(=O)C3ON(c4ccccc4)C(c4ccc(O)c(OC)c4)C3C2=O)cc1 (centres undefined) | 10.7%
2 | CCC(=NC(CC)CO)C1=C(O)CC(C)(C)CC1=O (centres undefined) | -5.13%
3 | [N-]=[N+]=CC(=O)c1ccnc(C(=O)C=[N+]=[N-])c1 | -17.4%
4 | Cc1ccc(-n2ncc3c(NCc4cccnc4)ncnc32)c(C)c1 | -27.9%
5 | Nc1ccc2oc(-c3ccccc3Cl)nc2c1 | 15.3%
6 | CNC(=O)c1cc2c(ccc3ccccc32)oc1=N | -5.77%
7 | CCOc1ccc(CC2CC(=O)NC2=O)cc1 (centres undefined) | -5.51%
8 | CCOc1ccc(S(=O)(=O)N(C)CCO)cc1-c1nc2c(C(C)(C)C)nn(C)c2c(=O)[nH]1 | 6.99%
9 | C=C(C)CC1N(c2cccc(OC)c2)C(=O)[C@@H]2C(C(=O)O)[C@H]3C=C[C@@]12O3 (some centres undefined) | 5.5%
10 | CCOC(=O)NC(Nc1sc2c(c1C(N)=O)CCCC2)(C(=O)OCC)C(F)(F)F (centres undefined) | -0.536%
11 | Nc1ccc2cn[nH]c2c1 | 2.08%
12 | CCCc1cc(-n2ccnc2C)n2c(nc3ccccc32)c1C#N | 6.63%
13 | CC(=O)C1=C(O)C(=O)N(Cc2cccnc2)C1c1ccccc1Cl (centres undefined) | 3.26%
14 | CC(C)Cc1nc(N2CCN(C(=O)C(C)C)CC2)c(C#N)c2c1CCC2 | -19.4%
15 | CCOC(=O)CSc1nc(N)c2c3c(sc2n1)CCCC3 | -14.4%
16 | CCC1(C)Cc2ccccc2-c2nc(NCCO)n(-c3ccccc3)c(=O)c21 (centres undefined) | 6.29%
17 | Cc1ccc(-n2ncc3c(NCc4ccc5c(c4)OCO5)ncnc32)c(C)c1 | 8.44%
18 | CC1(C)CC(=O)C(C=NCC(O)c2ccccc2)=C(O)C1 (centres undefined) | -0.832%
19 | N#Cc1c(N2CCCCC2)nc(N2CCCCC2)c2c1CCN(Cc1ccccc1)C2 | -13%
20 | Cn1c(Cl)nc2c1c(=O)n(Cc1cccc(Br)c1)c(=O)n2C | -23.7%

Row | SMILES | activity change, negative = inhibition
21 | Cc1nc2sc3c(NCc4ccco4)ncnc3c2c2c1COC(C)(C)C2 | -8.41%
22 | CCCn1c(SCC(N)=O)nc2c(c1=O)C1(CCCC1)Cc1ccccc1-2 | -22.4%
23 | COc1cccc(-c2nnc3sc(-c4ccc(C)cc4)nn23)c1 | -10.2%
24 | Brc1cccc(-c2cnc3n2CCCCC3)c1 | -87.3% (active)
25 | N#Cc1nc(-c2cccs2)oc1NCc1ccccc1 | -20.6%
26 | O=C(c1ccc2c3c(cccc13)C(=O)N(O)C2=O)N1CCCCC1 | 0.433%
27 | Cc1cc(=O)[nH]c(SCC(=O)c2ccccc2)c1C#N | 14.5%
28 | CCOC(=O)N1CCN(c2ncnc3c2cnn3-c2ccc(OC)cc2)CC1 | 10.2%
29 | COc1cc(C2C(C#N)=C(N)Oc3cc(C)n(CCc4ccccc4)c(=O)c32)cc2c1OCO2 (centres undefined) | -4.95%
30 | O=C1NC(c2cccs2)Nc2ccccc21 (centres undefined) | -4.93%
31 | CCOc1ccc(CCNC(=O)C(O)c2ccccc2)cc1 (centres undefined) | 4.66%
32 | CC1(C(=O)O)CCC(C(=O)NC2CCCCCC2)C1(C)C (centres undefined) | -7.92%
33 | COC(=O)c1ccc(CN(C(C)=O)c2ccccc2)o1 | -7.2%
34 | Cc1ccc(Cn2ncc3c(N4CCN(c5ccc(C)cc5)CC4)ncnc32)cc1 | -24.6%
35 | O=C(O)CSCC(=O)Nc1ccc(S(=O)(=O)N2CCCCC2)cc1 | 5.47%
36 | COC(=O)c1ccccc1NC(=O)CSc1nnc(-c2ccncc2)o1 | 4.54%
37 | COc1cccc(N2CCN(c3ncnc4c3[nH]c3ccccc34)CC2C)c1 (centres undefined) | -139% (active)
38 | CCOc1cc2nc(-c3ccc(OC)c(OC)c3)nc(N3CCOCC3)c2cc1OC | -10.2%
39 | COc1cccc(OC)c1OCC(C)CNCC1CCCO1 (centres undefined) | -18.8%
